Test results from the supplement of paper PMC3334620.
The full ranking holds about 33,000 sequences; the median of “E-score (-0.5 to 0.5)” is about -0.035, and the highest 2% start at about 0.34. This is one part of a sample in which the highest values are shown more often than they occur.

These sequences were tested against T1, Mot3 (UniProt P54785) (assay: PBM E-score (8-mer binding enrichment) (E-score (-0.5 to 0.5)); higher = stronger / more preferred TF binding). Conditions: protein concentration: 200 nM; construct: GST-full length.
T1 sequence: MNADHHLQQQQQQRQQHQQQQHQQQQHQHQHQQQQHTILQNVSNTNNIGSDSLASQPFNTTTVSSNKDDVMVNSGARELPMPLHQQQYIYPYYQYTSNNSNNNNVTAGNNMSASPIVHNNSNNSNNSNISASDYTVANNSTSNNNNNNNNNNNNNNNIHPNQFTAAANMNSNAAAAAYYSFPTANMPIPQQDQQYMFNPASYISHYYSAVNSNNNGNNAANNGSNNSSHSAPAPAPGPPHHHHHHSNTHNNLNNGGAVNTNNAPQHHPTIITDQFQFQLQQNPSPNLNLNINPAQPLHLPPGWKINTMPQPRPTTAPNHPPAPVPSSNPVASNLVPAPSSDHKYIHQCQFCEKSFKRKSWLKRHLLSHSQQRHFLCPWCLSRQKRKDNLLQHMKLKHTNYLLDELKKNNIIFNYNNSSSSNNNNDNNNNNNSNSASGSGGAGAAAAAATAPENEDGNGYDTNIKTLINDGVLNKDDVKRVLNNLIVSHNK
Procedure, shortened: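 E-scores (a modified Wilcoxon-Mann-Whitney statistic) were assigned by the Universal PBM Analysis Suite to every ungapped eight-base word pooled with its reverse complement. The input came from universal all-10-mer Agilent arrays made double-stranded by primer extension and probed with GST-tagged yeast transcription factors at about 100-200 nM. Fluorescent anti-GST detected bound protein, and masliner normalised the scans.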

| Sequence | PBM E-score |
| --- | --- |
| CGAAGTAA | 0.174 |
| AATAGGAA | 0.415 |
| CGTCGCAC | -0.243 |
| TGCAGGAA | 0.443 |
| AACGGCGG | -0.117 |
| TGGGCAAA | -0.0148 |
| TGTCAAAA | 0.241 |
| CATACAGC | -0.19 |
| GGGAACGA | -0.122 |
| TATTTACA | 0.386 |
| GCTAGGTA | -0.0278 |
| CTGTTAAC | 0.199 |
| CCCGTGTA | 0.376 |
| ACAGGTAG | -0.0129 |
| ATGTTAAA | 0.392 |
| ACACAGGG | 0.213 |
| GGCAGGGA | -0.158 |
| ACAGGCAG | 0.239 |
| CAAGGCGC | 0.191 |
| CATTACAC | 0.384 |
| ATTTTTAA | 0.156 |
| ATAGGCTC | 0.207 |
| GCTCCTAA | 0.118 |
| CGACTCAG | -0.219 |
| AAAATACA | 0.298 |

| Sequence | PBM E-score |
| --- | --- |
| CATTCTCA | 0.0726 |
| ATGTTTTA | 0.362 |
| ATTACACC | 0.299 |
| AACGACCG | -0.163 |
| AAGTGTAT | 0.117 |
| CAGTGGCG | -0.266 |
| CGAACTAA | 0.031 |
| CCTCGAGG | -0.336 |
| AACGTGTA | 0.415 |
| AGTGTTTA | 0.126 |
| ATCGAACC | -0.089 |
| ACATGTAA | 0.437 |
| TGCGTAAA | 0.342 |
| CTGTGTAA | 0.41 |
| CGCATGGA | -0.0319 |
| GCAGGATA | -0.121 |
| GAGAAGGC | 0.258 |
| CCTTAAGA | 0.0196 |
| AACTTTCC | 0.0113 |
| CGTGCTTC | 0.0855 |
| AGACGTTC | -0.008 |
| AATACGCG | 0.354 |
| CTGAGGCA | 0.257 |
| CATGTTTC | 0.24 |
| AAAGTGTC | 0.0356 |

| Sequence | PBM E-score |
| --- | --- |
| GCAAAAAA | 0.203 |
| CGTTATAA | 0.15 |
| AATGTAAA | 0.374 |
| AGTGCCAG | -0.0756 |
| CGTGCCGC | -0.111 |
| CGCCTACA | 0.224 |
| AACACAGC | 0.268 |
| CAATGTAG | 0.234 |
| CGGAAATC | -0.109 |
| TATGCGAA | -0.0122 |
| ATGTTTAG | 0.279 |
| CTTTTTAC | 0.21 |
| GCGTTGGA | 0.0942 |
| ACAACTAA | 0.183 |
| ACACAGGC | 0.354 |
| ATCAGCTG | -0.0375 |
| AGCCTGTA | 0.342 |
| ACAACGGG | 0.07 |
| ACTATGTC | 0.104 |
| TACAGTCA | 0.191 |
| CTGTTTAC | 0.28 |
| CGCTCTTC | -0.174 |
| GTACCCAC | 0.0626 |
| AAGCAAGA | 0.0175 |
| AAACCCCT | 0.0363 |

| Sequence | PBM E-score |
| --- | --- |
| TAACGCAA | 0.2 |
| CTGAACCA | 0.0648 |
| CACACTCC | -0.178 |
| GACTGTAA | 0.147 |
| CTGCAGCA | -0.0262 |
| CTTGATAC | 0.00505 |
| GACTAATC | -0.182 |
| GGTGCCCA | 0.293 |
| CTAAAGGA | 0.148 |
| CTCCGTTC | -0.0461 |
| AGCCCGAT | -0.195 |
| GCGGTCAA | -0.0964 |
| AAGATTGT | 0.126 |
| CCAAGGCG | -0.0205 |
| ACAACCAA | 0.00653 |
| AAGAGGCA | 0.391 |
| AATGCCTA | 0.359 |
| GCACAAGC | 0.117 |
| ACGTACCG | 0.00315 |
| AGGTACCA | 0.361 |
| GTTACACA | 0.357 |
| GCCTTAAA | 0.349 |
| CTACTGTC | -0.103 |
| AACTTCCT | 0.15 |
| CGAAAAAG | 0.142 |

| Sequence | PBM E-score |
| --- | --- |
| CATCAACG | 0.00915 |
| GCCGTGAA | -0.128 |
| GCTTACAC | 0.178 |
| GTCATTCA | -0.067 |
| CAATTACC | 0.12 |
| AGCAGGCA | 0.483 |
| CAAGTCGG | -0.254 |
| ACAAAGGC | 0.36 |
| CCTGCAGG | 0.413 |
| CCTGCAAC | 0.144 |
| AAACAGCG | 0.0286 |
| ATTACGCG | 0.377 |
| GACATGGA | 0.167 |
| CGATCGCG | -0.102 |
| GTAGGTAA | 0.346 |
| AAATACAT | 0.344 |
| AGTAGGCG | 0.0255 |
| GCCTTTAC | 0.357 |
| AAGCACTG | -0.0039 |
| CAGAAACA | 0.0657 |
| CCTAGAAA | 0.0447 |
| GATGGAAC | -0.0944 |
| GAGGCAGC | -0.0844 |
| CGCAGCCC | -0.265 |
| CGAAGGAC | -0.03 |

| Sequence | PBM E-score |
| --- | --- |
| AAGTAGGG | -0.08 |
| ATTGCCAG | -0.156 |
| CCCTTGCG | -0.214 |
| TCTACTAA | 0.0381 |
| CGTGTTCA | 0.273 |
| AGGCAATA | 0.472 |
| GGGCCCAC | -0.255 |
| ACGGAAAC | -0.122 |
| CTATTACC | 0.142 |
| ACGTGTAA | 0.414 |
| CAAGGAAC | 0.43 |
| CTCGTCTA | -0.168 |
| CCTAGGCA | 0.459 |
| CCGAATTC | -0.242 |
| CCAACTAA | 0.0699 |
| ATAGACCC | 0.178 |
| GACCTACA | 0.045 |
| TGATGTAA | 0.281 |
| CTAGGCTA | -0.18 |
| ACATGCCA | 0.304 |
| ACGTCCAG | -0.0677 |
| CAATGTAA | 0.34 |
| CACACAAA | 0.151 |
| GGTACCTA | 0.424 |
| TATACACA | 0.364 |

| Sequence | PBM E-score |
| --- | --- |
| CGTTACAC | 0.274 |
| CATAGCGC | 0.0893 |
| GCAGGAAA | 0.451 |
| GAGTGTAA | 0.249 |
| TCGTGCCA | -0.155 |
| GCAGGAGC | 0.0355 |
| GGCGTGAA | -0.0959 |
| ATCTGAAC | -0.219 |
| AGTACCTA | 0.342 |
| ATTTACAA | 0.363 |
| CCGAGGCA | 0.308 |
| TCAACGGA | -0.113 |
| CTAGGCGC | 0.041 |
| CGGCAATA | 0.0917 |
| ATCGCTTC | -0.178 |
| ATACAGGC | 0.333 |
| TATTACAA | 0.297 |
| AGGATACT | -0.12 |
| CGTGTGTA | 0.349 |
| ATAGGTGC | 0.24 |
| GGCTAATA | -0.151 |
| CCAGTATA | -0.178 |
